# TDP1 cell noCPT: qHTS for Inhibitors of human tyrosyl-DNA phosphodiesterase 1 (TDP1): qHTS in cells in absence of CPT; DT40 Tdp1-/- hTDP1 cells, no CPT, ATP luminescence, 48 h; Potency, µM (doses to about 46.2 µM), without a hit: top-dose activity change, negative = growth inhibition, most hits filed as inhibitors; actives 15% (n = 420,000); note: potency is the fitted concentration of half-maximal effect; nearly all actives have a fitted effect of over 55% in size
#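 A cellular qHTS used chicken DT40 cells lacking endogenous Tdp1 but carrying stably transfected human TDP1. Compounds were applied without camptothecin, and cell growth kinetics were judged by ATP-dependent luminescence after ≥48 hr.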
# CtBP-E1A blk: CtBP/E1A binding inhibition. AlphaScreen GST-E1A/His-CtBP binding, 1536-well; stronger effect = lower value. activity change, % (no concentration beside the values). actives 0.49% (n = 340,000); in the data active = activity change below about -65%; inconclusive = mostly about -30% to -63%
#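 GST-E1A and His-tagged CtBP (125 nM each as 5X stock) were preincubated with pin-transferred compound for 2 h at 37 °C in the dark, then glutathione donor and nickel acceptor beads were added for 1 h before AlphaScreen reading.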
# TDP1 block: TDP1 (human) enzyme inhibition | recombinant TDP1, AlphaScreen DNA substrate cleavage | actives 0.28% (n = 350,000) | Potency, µM (highest dose often 130 µM), for inactives: at the highest dose activity change, negative = inhibition, hits mostly inhibitors | AID 485290; note: potency is the fitted concentration of half-maximal effect; nearly all actives have a fitted effect of over 40% in size
#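 Tdp1 1 nM final; 15 min RT w/ cpd; substrate 15 nM, 5 min; beads 10 ug/ml, 10 min; AlphaScreen read. Neg ctrl: no enzyme.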
# Six1-Eya2 blk: blocks human Six1 binding to Eya2. AlphaScreen GST-Six1/His-Eya2 binding, biochemical; stronger effect = lower value. Q15475+O00167. AID 651725. actives 0.56% (n = 360,000). activity change, % (test concentration not listed); in the data active = activity change below about -65%; inconclusive = mostly about -30% to -63%
# Target sequence (O00167 whole entry, looked up): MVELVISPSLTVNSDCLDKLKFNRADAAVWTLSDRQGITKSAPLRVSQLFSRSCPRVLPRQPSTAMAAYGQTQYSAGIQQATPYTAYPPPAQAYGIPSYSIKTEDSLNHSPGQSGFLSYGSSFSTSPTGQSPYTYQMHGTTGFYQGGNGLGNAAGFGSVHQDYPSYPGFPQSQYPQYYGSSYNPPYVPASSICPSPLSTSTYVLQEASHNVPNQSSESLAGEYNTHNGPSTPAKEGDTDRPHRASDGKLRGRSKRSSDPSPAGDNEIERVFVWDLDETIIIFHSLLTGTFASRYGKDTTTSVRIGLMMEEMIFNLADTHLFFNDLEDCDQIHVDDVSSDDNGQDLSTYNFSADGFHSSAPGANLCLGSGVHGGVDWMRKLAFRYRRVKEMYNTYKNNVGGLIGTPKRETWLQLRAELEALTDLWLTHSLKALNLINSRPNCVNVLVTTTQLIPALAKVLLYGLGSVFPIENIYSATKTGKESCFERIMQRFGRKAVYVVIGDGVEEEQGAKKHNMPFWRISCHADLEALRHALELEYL
# Target sequence (Q15475 whole entry, looked up): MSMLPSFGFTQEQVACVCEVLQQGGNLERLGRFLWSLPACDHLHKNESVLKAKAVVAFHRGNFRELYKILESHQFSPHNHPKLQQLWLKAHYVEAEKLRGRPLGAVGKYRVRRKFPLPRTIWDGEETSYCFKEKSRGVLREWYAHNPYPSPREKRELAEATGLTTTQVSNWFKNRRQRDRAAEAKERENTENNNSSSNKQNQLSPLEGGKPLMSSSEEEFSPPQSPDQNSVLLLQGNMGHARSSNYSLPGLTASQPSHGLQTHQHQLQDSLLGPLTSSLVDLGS
#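 Six1/Eya2 binding was read as AlphaScreen signal after compounds were pinned into GST-Six1 plus His-tagged Eya2 (5X stock 250/500 nM) in pH 8.0 Tris/NaCl/TCEP buffer, beads added, then incubated 1 h, 37 C, dark.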
# DT40 TDP1 CPT: DT40-hTDP1 cell growth loss with CPT. AID 686979. Potency, µM (titrated, usually from 46.2 µM), for the others: at the top dose activity change, negative = growth inhibition, most hits filed as inhibitors. chicken DT40 Tdp1-/-;hTDP1 cells + 20 nM CPT, ATP luminescence, 48 h. actives 12% (n = 420,000); note: potency is the fitted concentration of half-maximal effect; nearly all actives have a fitted effect of over 55% in size
#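 Chicken DT40 Tdp1-/- cells stably complemented with human TDP1 were seeded at 400 cells/well in medium containing 20 nM camptothecin, exposed to pin-transferred compounds, and grown at 37 °C for at least 48 hr. Viability was read as ATP luminescence.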
# IL1B secr inh: inflammasome signaling inhibition, IL-1 beta readout. THP-1 LPS/ATP IL-1B secretion, AlphaLISA, 16 h; stronger effect = lower value. activity change, % at 57.5 µM. actives 4.7% (n = 360,000); in the data active = activity change below about -50%; inconclusive = mostly about -30% to -49%
#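 Secreted IL-1B measured by AlphaLISA bead assay after 16 h compound exposure of THP-1 cells; compounds (final up to 57.5 uM) added 1 h before LPS (250 ng/mL) and ATP (1.25 mM) stimulation; lower signal means less secretion.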
# * = called active by the depositor; ? = inconclusive; . = no result shown; [ ] = dose if it differs, or a comment. Shown are actives, neighbours in structure and some others; about 18% of the full set was active somewhere. Unless noted, calls come from the whole dose curve; as a rule, active = well fitted curve in the direction sought with a large enough effect; inconclusive = small, poorly fitted or top-dose-only effect, or another doubt; inactive = no such curve, though single readings can be large; an effect the other way counts as inactive or inconclusive. % is set by controls: 0 for no effect and ±100 for the full control effect.
SMILES,TDP1 cell noCPT,CtBP-E1A blk,TDP1 block,Six1-Eya2 blk,DT40 TDP1 CPT,IL1B secr inh
Cc1ccc(CNC(=O)C2CCN(S(=O)(=O)c3ccc4c(c3)OCCCO4)CC2)cc1,?,-0.2,4.2%,4.8,-2.1%,-16.8
Cc1cccc(CNC(=O)CCCN2C(=O)CCn3nc(-c4cn(C)c5ccccc45)cc32)c1,?,.,5.3%,.,23.1µM*,.
CN1c2ccccc2-c2nc(SCC(=O)Nc3ccccc3)ncc2S1(=O)=O,18.4µM*,.,0.9%,.,?,.
CCCN1C(=O)SC(CC(=O)Nc2ccccc2C)C1=O (configuration not stated),?,-0.2,-0.2%,10.0,?,32.4
CC1(C)Cc2cccc(OCC(=O)N3CCN(c4ccccc4F)CC3)c2O1,?,2.4,-15.9%,-6.1,?,30.1
Cc1cc(C)n(-c2cc(N3CCN(S(=O)(=O)c4ccc(Br)cc4)CC3)ccc2[N+](=O)[O-])n1,11.6µM*,?,5.3%,-12.2,11.6µM*,-25.4
Cc1ccc(Nc2nnc(-c3ccc(C)c(S(=O)(=O)N4CCN(C)CC4)c3)c3ccccc23)cc1,16.4µM*,.,.,.,18.4µM*,.
Cc1cc(C)c2c(CN3CCN(c4ccccc4F)CC3)cc(=O)oc2c1,?,-1.6,.,26.3,23.1µM*,14.3
COCCCNC(=O)/C(C#N)=C/c1c(N2CCN(c3ccc(OC)cc3)CC2)nc2c(C)cccn2c1=O,14.6µM*,-14.7,.,?,23.1µM*,-22.9
CN(Cc1nc(-c2ccc(Cl)cc2)no1)S(=O)(=O)c1ccccc1,?,.,-11.6%,.,?,.
Cc1ccc(CNC(=O)CN2CCN(Cc3ccc(F)cc3)C2=O)cc1,-23.6%,.,2.5%,.,-4.6%,.
CC1CCC2(CC1)NC(=O)N(CC(=O)N1c3ccccc3CC1C)C2=O (configuration not stated),-13.3%,5.5,-1.6%,5.1,?,-2.7
Cc1ccc(-c2csc(=S)n2CC(=O)OCC(=O)NCc2ccc(F)cc2)cc1,.,.,2.0%,.,.,.
CCCCCCC[n+]1ccc(/C=C/c2c[nH]c3ccccc23)c2ccccc21,1.12µM*,.,.,.,1µM*,.
CCOC(=O)c1c(C)n(-c2ccccc2)c2ccc(OC(=O)c3c(F)cccc3F)cc12,-7.0%,.,-1.3%[12.3 µM],.,-8.5%,.
CCOc1ccccc1CN1CCNC(=O)C1CC(=O)N(C)Cc1nonc1C (configuration not stated),1.0%,-15.3,2.9%,16.9,?,-57.2*
CC(/C=C1\SC(=O)N(CC(=O)Nc2cccc(O)c2)C1=O)=C\c1ccccc1,?,-10.1,6.3%,-11.2,-0.6%,-56.6*
Cc1ccc2nc(-c3ccc(NC(=O)COC(=O)c4ccc(=O)[nH]c4)cc3)sc2c1,-21.2%,-0.7,4.7%,-19.8,-11.3%,7.7
O=C1C2CCCN2C(=S)N1c1cc(Cl)ccc1Cl (configuration not stated),2.2%,6.0,2.2%,6.1,-10.2%,-65.6*
CCOc1ccccc1NC(=O)c1ccc(C(=O)Nc2ccccc2OCC)nc1,-9.6%,14.2,.,-0.2,?,20.4
CCOP(=O)(c1ccccc1)c1nc(-c2ccccc2C)oc1NCc1ccccc1 (configuration not stated),23.1µM*,.,.,0.7,?,15.2
Cc1cc(C)c(S(=O)(=O)Nc2ccc3oc4c(c3c2)CCCC4)cc1C,?,.,.,.,16.4µM*,.
Cc1csc(SCc2nc3sc4c(c3c(=O)[nH]2)CCC4)n1,?,-2.4,-0.2%,2.3,-26.1%,46.8
CC(C)OC(=O)c1c(NC(=O)CCn2nnc3ccccc32)sc2c1CCCC2,?,1.6,3.1%,-3.3,0.5%,-29.7

# High-throughput results: PubChem BioAssay, National Center for Advancing Translational Sciences (NCATS)
